In PubChem BioAssay (EPA / NIEHS):
Several values for one entry are separate records, joined by “and”; a condition that tells them apart may be missing. Identical values can stand only once. Where a structure was tested more than once in an assay, its records may differ in their call. Activity calls are given as the source filed them. The calls were made as follows: active = hit-call score of the fitted dose curve at least 0.9, where 1 is the maximum; inactive = score below 0.9.

Key:
Settings in all cases: primary human HUVEC with PBMC; actives raise or lower the signal
[1] = read-out: Interleukin-1 alpha (IL1a), IL1A (gene 3552); experiment: BSK_LPS_IL1a: BioMAP Diversity Plus: LPS Assay for Interleukin-1 alpha (IL1a) Biomarker Activity (AID 2283080)
How it was run: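 Human umbilical vein endothelial cells co-cultured with PBMC and stimulated with LPS; IL-1a measured by ELISA 24 h after dosing. Bidirectional fitting against DMSO; cytotoxicity checked by SRB staining in parallel cultures.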

[2] = read-out: Monocyte Chemoattractant Protein-1 (MCP1), CCL2 (gene 6347); experiment: BSK_LPS_MCP1: BioMAP Diversity Plus: LPS Assay for Monocyte Chemoattractant Protein-1 (MCP1) Biomarker Activity (AID 2283081);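 as to AC50: secreted MCP-1 protein quantified by ELISA in culture supernatant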
How it was run: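 Human umbilical vein endothelial cells co-cultured with PBMC, LPS-stimulated; secreted MCP-1 measured by ELISA 24 h after compound addition. Bidirectional curve fitting against DMSO baseline; SRB total-protein staining in parallel cultures for cytotoxicity.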

[3] = BSK_LPS_PGE2: BioMAP Diversity Plus: LPS Assay for Prostaglandin E2 (PGE2) Biomarker Activity (AID 2283082);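 as to AC50: secreted prostaglandin E2 measured by ELISA in LPS-stimulated co-culture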
How it was run: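 LPS-activated HUVEC/PBMC co-culture; cmpd dosed, 24 h; PGE2 by ELISA; bidirectional fit vs DMSO; SRB (0.1%, TCA-fixed, 560 nm) in parallel plates for overt cytotox.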

[4] = read-out: Macrophage colony-stimulating factor (MCSF), CSF1 (gene 1435); experiment: BSK_LPS_MCSF: BioMAP Diversity Plus: LPS Assay for Macrophage colony-stimulating factor (MCSF) Biomarker Activity (AID 2283083)
How it was run: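 HUVEC–PBMC co-culture, M-CSF measured by ELISA 24 h after chemical dosing. Fitted in both directions relative to DMSO as negative control; overt cytotoxicity assessed by SRB total-protein staining in parallel cultures.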

[5] = read-out: Tissue Factor, F3 (gene 2152); experiment: BSK_LPS_TissueFactor: BioMAP Diversity Plus: LPS Assay for Tissue Factor Biomarker Activity (AID 2283084)
How it was run: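 Human umbilical vein endothelial cells co-cultured with PBMC were dosed with compound. Cell-surface CD142 was measured by ELISA 24 h later. Activity was fitted bidirectionally against DMSO, with SRB total-protein staining in parallel cultures for cytotoxicity.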

[6] = read-out: Tumor necrosis factor (Homo sapiens) (UniProt P01375); experiment: BSK_LPS_TNFa: BioMAP Diversity Plus: LPS Assay for Tumour Necrosis Factor alpha (TNFa) Biomarker Activity (AID 2283085);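 as to AC50: TNFa protein level quantified by ELISA in the co-culture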
How it was run: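 Read-out is ELISA of TNFa in primary human endothelial cell–PBMC co-cultures at 24 h after compound. Activity in either direction was fitted against DMSO.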

[7] = read-out: Vascular cell adhesion molecule 1 (VCAM1), VCAM1 (gene 7412); experiment: BSK_LPS_VCAM1: BioMAP Diversity Plus: LPS Assay for Vascular cell adhesion molecule 1 (VCAM1) Biomarker Activity (AID 2283086)
How it was run: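 HUVEC + PBMC co-culture, LPS system; compound 24 h; VCAM-1 by ELISA; bidirectional fit vs DMSO control; parallel SRB (0.1%, TCA-fixed, 560 nm) for cytotoxicity.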

[8] = read-out: CD38, CD38 (gene 952); experiment: BSK_SAg_CD38: BioMAP Diversity Plus: SAg Assay for CD38 Biomarker Activity (AID 2283087)
How it was run: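 Human HUVEC plus PBMC co-culture stimulated with superantigen; CD38 measured by ELISA 24 h after chemical dosing. Fluorescence read-out, bidirectional fit against DMSO; cytotoxicity tracked in parallel by SRB and Alamar Blue.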

[9] = read-out: CD40, CD40 (gene 958); experiment: BSK_SAg_CD40: BioMAP Diversity Plus: SAg Assay for CD40 Biomarker Activity (AID 2283088)
How it was run: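 HUVEC plus PBMC co-culture, superantigen-activated, with CD40 read by ELISA 24 h after dosing. Curves fitted in both directions against DMSO. Overt cytotoxicity checked by parallel SRB total-protein staining.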

[10] = read-out: CD69, CD69 (gene 969); experiment: BSK_SAg_CD69: BioMAP Diversity Plus: SAg Assay for CD69 Biomarker Activity (AID 2283089);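 as to AC50: cell surface CD69 protein quantified by ELISA with fluorescence detection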
How it was run: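 Primary human vascular co-culture (umbilical vein endothelium with peripheral blood mononuclear cells) exposed to test chemical for 24 h. CD69 levels quantified by fluorescence ELISA; DMSO served as negative control for bidirectional fitting.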

Tumor necrosis factor (Homo sapiens), sequence (P01375 whole entry, looked up): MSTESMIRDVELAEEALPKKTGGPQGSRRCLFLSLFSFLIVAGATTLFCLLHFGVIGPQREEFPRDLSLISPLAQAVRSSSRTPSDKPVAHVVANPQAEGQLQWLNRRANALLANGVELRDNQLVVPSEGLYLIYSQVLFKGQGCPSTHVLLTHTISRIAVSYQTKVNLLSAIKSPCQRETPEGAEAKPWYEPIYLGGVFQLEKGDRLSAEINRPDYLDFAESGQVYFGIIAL

Compound	AC50 [1]	AC50 [2]	AC50 [3]	AC50 [4]	AC50 [5]	outcome [6]	AC50 [7]	AC50 [8]	AC50 [9]	AC50 [10]	outcome [1]	outcome [2]	outcome [3]	outcome [4]	outcome [5]	AC50 [6]	outcome [7]	outcome [8]	outcome [9]	outcome [10]
C=CC(=O)OCC(C)OCC(C)OCC(C)OC(=O)C=C (stereo not given)	9.53 µM (active)	9.18 µM (active)	5.46 µM (active)	10 µM (active)	10.6 µM (active)	inactive	8.45 µM (active)	7.74 µM (active)	8.77 µM (active)	7.77 µM (active)	–	–	–	–	–	–	–	–	–	–
O=C1CCCCCCCCCCCN1	–	–	–	–	–	–	–	–	–	–	inactive	inactive	inactive	inactive	inactive	11.9 µM (active)	inactive	inactive	inactive	inactive
CC(Cl)COP(=O)(OCC(C)Cl)OCC(C)Cl (stereo not given)	–	–	–	–	–	–	–	–	–	–	inactive	inactive	inactive	inactive	inactive	1.31 µM (active)	inactive	inactive	inactive	inactive
Nc1ccc(C(=O)O)cc1	–	–	–	–	–	inactive	–	–	–	–	inactive	inactive	inactive	inactive	inactive	–	inactive	inactive	inactive	inactive
CC=C(C)C(C)=O	–	–	–	–	–	inactive	–	–	–	–	inactive	inactive	inactive	inactive	inactive	–	inactive	inactive	inactive	inactive
CC/C=C\CCOC(=O)c1ccccc1O	29.6 µM (active)	32.8 µM (active)	–	33 µM (active)	33 µM (active)	–	37.9 µM (active)	31 µM (active)	33.6 µM (active)	20 µM (active)	–	–	inactive	–	–	31.5 µM (active)	–	–	–	–
Nc1cccc(N)n1	–	–	–	–	–	inactive	–	–	–	–	inactive	inactive	inactive	inactive	inactive	–	inactive	inactive	inactive	inactive
C=CCCCCCCCCC=O	–	–	–	–	–	inactive	–	–	–	–	inactive	inactive	inactive	inactive	inactive	–	inactive	inactive	inactive	inactive
CCCC(C)C(=O)OCC (stereo not given)	–	–	–	–	–	inactive	–	–	–	–	inactive	inactive	inactive	inactive	inactive	–	inactive	inactive	inactive	inactive
C=CC(=O)NC(C)(C)C	–	–	–	–	–	inactive	–	–	–	–	inactive	inactive	inactive	inactive	inactive	–	inactive	inactive	inactive	inactive
C[N+](C)(C)CCCNS(=O)(=O)C(F)(F)C(F)(F)C(F)(F)C(F)(F)C(F)(F)C(F)(F)C(F)(F)C(F)(F)F	13.2 µM (active) and 30 µM (active)	36.4 µM (active)	19.3 µM (active) and 14.8 µM (active)	46.7 µM (active) and 52.8 µM (active)	14.1 µM (active)	–	45 µM (active) and 49.6 µM (active)	–	30 µM (active)	–	–	inactive	–	–	inactive	41 µM (active) and 28.3 µM (active)	–	inactive	inactive	inactive
Cc1c(O)cccc1O	–	–	–	–	–	inactive	–	–	–	–	inactive	inactive	inactive	inactive	inactive	–	inactive	inactive	inactive	inactive
COc1ccc(C(=O)c2ccccc2)c(O)c1	–	–	4.59 µM (active)	–	–	inactive	–	–	–	–	inactive	inactive	–	inactive	inactive	–	inactive	inactive	inactive	inactive
CCOC(=O)C1=NN(c2ccc(Cl)cc2Cl)C(C)(C(=O)OCC)C1 (stereo not given)	–	–	8.97 µM (active)	–	–	inactive	–	–	–	–	inactive	inactive	–	inactive	inactive	–	inactive	inactive	inactive	inactive
CCCCCCCCCCCC(C)=O	–	–	–	–	–	–	30.8 µM (active)	31.6 µM (active)	30 µM (active)	31.1 µM (active)	inactive	inactive	inactive	inactive	inactive	29.2 µM (active)	–	–	–	–
Nc1nc(N)nc(-c2ccccc2)n1	–	–	–	–	–	inactive	–	–	–	–	inactive	inactive	inactive	inactive	inactive	–	inactive	inactive	inactive	inactive
CCCCCC1=CCCC1=O	–	–	–	–	–	inactive	24 µM (active)	–	–	–	inactive	inactive	inactive	inactive	inactive	–	–	inactive	inactive	inactive
CCNc1nc(NC(C)(C)C)nc(OC)n1	–	–	0.0727 µM (active)	–	–	–	–	–	–	–	inactive	inactive	–	inactive	inactive	5.59 µM (active)	inactive	inactive	inactive	inactive
CCOC(=O)C1=NOC(c2ccccc2)(c2ccccc2)C1	–	–	–	–	–	inactive	–	–	–	–	inactive	inactive	inactive	inactive	inactive	–	inactive	inactive	inactive	inactive
CCCCCCCCCCCC(=O)N(C)CC(=O)O	–	–	5.24 µM (active)	5.86 µM (active)	–	inactive	–	–	–	–	inactive	inactive	inactive	inactive	inactive	–	inactive	inactive	inactive	inactive
CCN1CN(CC)CN(CC)C1	–	–	–	–	–	–	–	–	–	–	inactive	inactive	inactive	inactive	inactive	2.22 µM (active)	inactive	inactive	inactive	inactive
CCOC(=O)/C=C\C(=O)OCC	–	–	–	–	–	inactive	–	–	–	–	inactive	inactive	inactive	inactive	inactive	–	inactive	inactive	inactive	inactive
Oc1c(Cl)cc(Cl)c(Cl)c1Cl	–	31.5 µM (active)	–	26 µM (active)	20 µM (active)	inactive	20 µM (active)	20 µM (active)	20 µM (active)	27.8 µM (active)	inactive	–	inactive	–	–	–	–	–	–	–
COC(OC)(C(=O)c1ccccc1)c1ccccc1	0.0387 µM (active)	–	–	–	–	inactive	–	–	–	–	–	inactive	inactive	inactive	inactive	–	inactive	inactive	inactive	inactive
C1CNCCN1	–	–	–	–	–	inactive	–	–	–	–	inactive	inactive	inactive	inactive	inactive	–	inactive	inactive	inactive	inactive
CC1=CC=C(C(C)C)CC1	–	–	–	–	–	inactive	–	–	–	–	inactive	inactive	inactive	inactive	inactive	–	inactive	inactive	inactive	inactive
c1ccc(Nc2cccc3ccccc23)cc1	34.1 µM (active) and 34.7 µM (active)	27.8 µM (active) and 29.1 µM (active)	2.88 µM (active) and 2.19 µM (active)	31.2 µM (active) and 16.1 µM (active)	–	–	32.5 µM (active) and 28.1 µM (active)	30.4 µM (active) and 31.1 µM (active)	28.9 µM (active) and 26.5 µM (active)	30.4 µM (active) and 33.2 µM (active)	–	–	–	–	inactive	31.6 µM (active) and 29.9 µM (active)	–	–	–	–
CCCCCCCO	–	–	–	–	–	inactive	–	–	–	–	inactive	inactive	inactive	inactive	inactive	–	inactive	inactive	inactive	inactive
CC(C)C(=O)OCCc1ccccc1	–	–	–	–	–	inactive	–	–	–	–	inactive	inactive	inactive	inactive	inactive	–	inactive	inactive	inactive	inactive
